# Measured values: PubChem BioAssay AID1159580 (chemical genetic matrix, 2015)
# Several values for one entry are separate records, joined by “and”; a condition that tells them apart may be missing. Identical values can stand only once. In all, about 5,500 compounds went through this assay and about 2,000 (36%) were called active. Another 18% or so got no clear call; they are omitted. Some of the results follow. A number with no mark means an inactive call. No stated cut-off is given here; in the data, active means normalized growth mostly below about 0.91 (no sharp cut-off); inconclusive means no clear call, values can overlap the other calls; inactive means mostly above about 0.92.
# Test: chemical genetic growth profiling, strain panel (AID 1159580);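 further: tested at 20 µM; growth read once vehicle control cultures reached saturation at 30 °C; 1 = growth at the plate median or of vehicle wells; lower values mean less growth of the strain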
# Details: S. cerevisiae deletion strains, growth OD
smiles,measurement,setting,value
CC(C)CCCC(C)[C@H]1CCC2C3C(=O)C=C4C[C@@H](O)CC[C@]4(C)C3CC[C@@]21C (some centres not stated),normalized growth,"locus YAL013W, strain DEP1, hits give low values",1.02
same,normalized growth,"locus YAL021C, strain ccr4, hits give low values",0.974
same,normalized growth,"locus YAL026C, strain drs2, hits give low values",1.02
same,normalized growth,"locus YAL030W, strain snc1, hits give low values",0.996
same,normalized growth,"locus YBL061C, strain skt5, hits give low values",1.01
same,normalized growth,"locus YBR009C, strain hhf1, hits give low values",1.06
same,normalized growth,"locus YBR021W, strain FUR4, hits give low values",1.05
same,normalized growth,"locus YBR023C, strain chs3, hits give low values",1.01
same,normalized growth,"locus YBR171W, strain sec66, hits give low values",1
same,normalized growth,"locus YBR229C, strain ROT2, hits give low values",1.06
same,normalized growth,"locus YBR231C, strain swc5, hits give low values",1.05
same,normalized growth,"locus YBR279W, strain paf1, hits give low values",1.01
same,normalized growth,"locus YCL011C, strain gbp2, hits give low values",0.994
same,normalized growth,"locus YCL016C, strain dcc1, hits give low values",1
same,normalized growth,"locus YCL029C, strain bik1, hits give low values",1.03
same,normalized growth,"locus YCL061C, strain MRC1, hits give low values",1.01
same,normalized growth,"locus YCL069W, strain vba3, hits give low values",0.996
same,normalized growth,"locus YCR088W, strain abp1, hits give low values",0.991
same,normalized growth,"locus YDL005C, strain med2, hits give low values",0.994
same,normalized growth,"locus YDL035C, strain GPR1, hits give low values",1.04
same,normalized growth,"locus YDL040C, strain nat1, hits give low values",0.982
same,normalized growth,"locus YDL074C, strain BRE1, hits give low values",1.04
same,normalized growth,"locus YDL101C, strain DUN1, hits give low values",1.04
same,normalized growth,"locus YDL185W, strain tfp1, hits give low values",1.04
same,normalized growth,"locus YDL192W, strain arf1, hits give low values",1.06
same,normalized growth,"locus YDR001C, strain nth1, hits give low values",1.01
same,normalized growth,"locus YDR069C, strain doa4, hits give low values",1
same,normalized growth,"locus YDR101C, strain arx1, hits give low values",1.04
same,normalized growth,"locus YDR137W, strain rgp1, hits give low values",0.946
same,normalized growth,"locus YDR150W, strain NUM1, hits give low values",1.01
same,normalized growth,"locus YDR159W, strain sac3, hits give low values",1.06
same,normalized growth,"locus YDR162C, strain NBP2, hits give low values",1.07
same,normalized growth,"locus YDR195W, strain ref2",0.997
same,normalized growth,"locus YDR297W, strain sur2, hits give low values",0.996
same,normalized growth,"locus YDR318W, strain mcm21, hits give low values",1.03
same,normalized growth,"locus YDR334W, strain swr1, hits give low values",0.975
same,normalized growth,"locus YDR335W, strain msn5, hits give low values",1.01
same,normalized growth,"locus YDR388W, hits give low values",1.02
same,normalized growth,"locus YDR392W, strain spt3, hits give low values",0.968
same,normalized growth,"locus YDR502C, strain sam2, hits give low values",1.02
same,normalized growth,"locus YEL003W, strain gim4, hits give low values",0.996
same,normalized growth,"locus YEL037C, strain rad23, hits give low values",1.01
same,normalized growth,"locus YEL061C, strain CIN8 (second series), hits give low values",1
same,normalized growth,"locus YEL061C, strain CIN8, hits give low values",1.01
same,normalized growth,"locus YER015W, strain faa2, hits give low values",1.01
same,normalized growth,"locus YER016W, strain bim1, hits give low values",0.994
same,normalized growth,"locus YER110C, hits give low values",1.04
same,normalized growth,"locus YER111C, strain swi4, hits give low values",1
same,normalized growth,"locus YER155C, strain BEM2 (second series), hits give low values",1.03
same,normalized growth,"locus YER155C, strain BEM2, hits give low values",1.01
same,normalized growth,"locus YER167W, strain BCK2, hits give low values",1.03
same,normalized growth,"locus YFR010W, strain ubp6, hits give low values",1.02
same,normalized growth,"locus YGL078C, strain dbp3, hits give low values",1.04
same,normalized growth,"locus YGL086W, strain mad1, hits give low values",1.01
same,normalized growth,"locus YGL167C, strain pmr1, hits give low values",1.01
same,normalized growth,"locus YGL173C, strain kem1, hits give low values",1
same,normalized growth,"locus YGL227W, strain vid30, hits give low values",1.01
same,normalized growth,"locus YGL240W, strain doc1, hits give low values",1.13 [resistant] (active)
same,normalized growth,"locus YGL248W, strain PDE1, hits give low values",1.04
same,normalized growth,"locus YGL253W, strain hxk2, hits give low values",0.93
same,normalized growth,"locus YGR135W, strain pre9, hits give low values",1.04
same,normalized growth,"locus YGR229C, strain SMI1, hits give low values",1.08
same,normalized growth,"locus YGR252W, strain gcn5, hits give low values",1.05
same,normalized growth,"locus YHR013C, strain ard1, hits give low values",1.02
same,normalized growth,"locus YHR027C, strain rpn1, hits give low values",0.992
same,normalized growth,"locus YHR030C, strain SLT2, hits give low values",1.01 and 0.966
same,normalized growth,"locus YHR079C, strain IRE1 (second series), hits give low values",1.02
same,normalized growth,"locus YHR079C, strain IRE1, hits give low values",1.01
same,normalized growth,"locus YHR094C, strain hxt1, hits give low values",1.04
same,normalized growth,"locus YHR129C, strain ARP1, hits give low values",1.03
same,normalized growth,"locus YHR142W, strain chs7, hits give low values",0.918
same,normalized growth,"locus YHR200W, strain rpn10, hits give low values",1
same,normalized growth,"locus YIL066C, strain RNR3, hits give low values",1.04
same,normalized growth,"locus YIL073C, strain SPO22, hits give low values",1.28
same,normalized growth,"locus YIL125W, strain kgd1, hits give low values",1.02
same,normalized growth,"locus YIR030C, strain dcg1, hits give low values",1.04
same,normalized growth,"locus YJL092W, strain hpr5, hits give low values",0.996
same,normalized growth,"locus YJL095W, strain BCK1 (second series), hits give low values",0.998
same,normalized growth,"locus YJL095W, strain BCK1, hits give low values",1.05 and 0.966
same,normalized growth,"locus YJL115W, strain asf1, hits give low values",1.01
same,normalized growth,"locus YJL129C, strain trk1, hits give low values",0.958
same,normalized growth,"locus YJL134W, strain LCB3, hits give low values",1.01
same,normalized growth,"locus YJL154C, strain vps35, hits give low values",1.01
same,normalized growth,"locus YJL164C, strain tpk1, hits give low values",0.966
same,normalized growth,"locus YJL166W, strain qcr8, hits give low values",1
same,normalized growth,"locus YJL168C, strain set2, hits give low values",1.03
same,normalized growth,"locus YJL187C, strain SWE1 (second series), hits give low values",1.04
